# HTT cytoprotect = protects HTT-Q103 PC12 cells, measured by ATP; PC12 HTT-Q103 induced, cytoprotection, ATP luminescence, 40 h; Potency, µM (doses to about 56.4 µM), inactives show cytoprotection (ATP increase), usual class: activators; 230,000 compounds, 0.14% hits; AID 1471; further: % of control where 0% means no effect; nearly all actives have a fitted effect of over 45% in size
#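 Cells were plated at 1500 per well in phenol red-free DMEM with 5% equine and 5% calf serum. Tebufenozide (100 nM final) and compounds were added, then ATPlite reagent, and luminescence was read.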
# L3MBTL1 block = L3MBTL1 (human) inhibition | AlphaScreen L3MBTL1–H3K9me1 peptide binding | Potency, µM (top dose mostly 57.1 µM), inactives show at the top dose activity, negative = inhibition, usual class: inhibitors | 230,000 compounds, 0.66% hits | Q9Y468; further: on the % scale 0 is the no-effect control and ±100 the full control effect; nearly all actives have a fitted effect of over 60% in size
# Target sequence (Q9Y468 whole entry, looked up): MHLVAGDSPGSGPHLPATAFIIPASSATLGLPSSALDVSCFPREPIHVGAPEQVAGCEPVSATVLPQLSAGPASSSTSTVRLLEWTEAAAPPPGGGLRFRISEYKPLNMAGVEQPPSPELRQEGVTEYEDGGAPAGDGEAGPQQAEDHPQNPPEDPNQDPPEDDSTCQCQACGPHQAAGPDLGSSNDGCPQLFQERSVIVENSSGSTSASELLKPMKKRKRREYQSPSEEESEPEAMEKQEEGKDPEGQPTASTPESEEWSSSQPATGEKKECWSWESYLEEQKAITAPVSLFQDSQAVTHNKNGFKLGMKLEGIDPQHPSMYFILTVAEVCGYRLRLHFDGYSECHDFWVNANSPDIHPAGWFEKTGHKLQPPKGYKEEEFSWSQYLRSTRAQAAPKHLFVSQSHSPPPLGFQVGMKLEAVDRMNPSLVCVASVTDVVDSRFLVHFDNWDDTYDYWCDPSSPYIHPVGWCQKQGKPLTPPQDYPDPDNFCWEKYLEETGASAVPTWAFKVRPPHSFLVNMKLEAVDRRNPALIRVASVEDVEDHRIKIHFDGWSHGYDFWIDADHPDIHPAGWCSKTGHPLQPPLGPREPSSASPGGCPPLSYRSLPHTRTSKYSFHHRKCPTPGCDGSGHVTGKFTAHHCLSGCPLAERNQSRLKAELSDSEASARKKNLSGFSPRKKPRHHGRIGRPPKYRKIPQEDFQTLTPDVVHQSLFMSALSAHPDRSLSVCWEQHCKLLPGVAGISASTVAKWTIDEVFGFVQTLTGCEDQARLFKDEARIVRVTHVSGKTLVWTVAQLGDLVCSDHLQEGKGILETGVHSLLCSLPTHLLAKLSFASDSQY
#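 Read-out is AlphaScreen signal from streptavidin donor and nickel chelate acceptor beads (10 ug/mL final each) bridging L3MBTL1 (50 nM) and biotinylated K9-monomethylated H3(1-15) peptide (75 nM), after 30 min compound exposure at room temperature.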
# JMJD2E inh = JMJD2E (human) inhibition. B2RXH2. JMJD2E catalytic domain, FDH-coupled NADH fluorescence (FDH is formaldehyde dehydrogenase). Potency, µM (series often up to 57.1 µM), inactives show at the top dose activity change, negative = inhibition, most hits filed as inhibitors. 230,000 compounds, 1.6% hits. AID 2147; active means well fitted inhibition curve with a large enough effect, not every such curve was filed as active; inconclusive means small, poorly fitted or top-dose-only effect, or another doubt; inactive means no such curve, though single readings can be large or run the other way;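 further: 0% = wells with enzyme and -100% = buffer wells without enzyme; nearly all actives have a fitted effect of over 50% in size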
# HttQ103 aggreg = reduces HttQ103-GFP aggregates in PC12 cells | AID 1688 | 220,000 compounds, 1.1% hits | PC12 HttQ103-GFP aggregates, Acumen cytometry, 40 h | Potency, µM (top dose mostly 46.1 µM), inactives show at the top dose activity change, negative = inhibition, most hits filed as inhibitors; further: on the % scale 0 is the no-effect control and ±100 the full control effect; nearly all actives have a fitted effect of over 60% in size
#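 Aggregate formation scored by laser-scanning cytometer (488 excitation, 500–530 emission) in lysed PC12 cells expressing Q103-GFP after 100 nM tebufenozide induction; library tested in dose series, with ATPLite reagent added in the multiplex.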
# The depositor's hits bear a star; ? = inconclusive; . = no result shown; ! = not active in a repeat; [ ] = remark or other dose. Only some compounds are listed: those with a hit (about 1.8% of all), similar ones and a draw of the others. Unless noted, the call rests on the fitted dose curve; in most records, active means well fitted curve in the direction sought with a large enough effect; inconclusive means small, poorly fitted or top-dose-only effect, or another doubt; inactive means no such curve, though single readings can be large; an effect the other way counts as inactive or inconclusive. Potency means the concentration at half of the fitted maximal effect.
SMILES,HTT cytoprotect,L3MBTL1 block,JMJD2E inh,HttQ103 aggreg
O=C1C2C3CCC(O3)C2C(=O)N1CCO (configuration not stated),7.8%[10 µM],.,-3.6%,-12.1%[9.22 µM]
CCC(C(=O)O)C1CCC(C)C(C(C)C(O)C(C)C(=O)C(CC)C2OC3(C=CC(O)[C@@]4(CC[C@](C)(C5CC[C@@](O)(CC)C(C)O5)O4)O3)C(C)CC2C)O1 (some centres not stated),-307.8%,.,1.3%,1.41µM*
CC[C@@H]1CN2CC[C@@H]1C[C@H]2[C@@H](O)c1ccnc2ccc(OC)cc12,27.0%,.,.,.
CCCCCCCCCOc1ccc2[nH]cc(CCN)c2c1,-13.8%,.,25.1µM*!,.
CCN(CC)C(=O)N[C@@H]1C=C2c3cccc4[nH]cc(c34)C[C@@H]2N(C)C1,26.2%[1.9 µM],.,.,.
O=C(O)/C=C\c1ccc[c]([Sb](=[O])([OH])[OH])c1,2.1%[10 µM],.,.,.
C=C1C(=O)O[C@H]2[C@H]1[C@H](OC(=O)CC(=O)O[C@@H]1C[C@@H](C)[C@@H]3C=CC(=O)[C@@]3(C)[C@H]3OC(=O)C(=C)[C@H]13)C[C@@H](C)[C@H]1C=CC(=O)[C@]12C,4.47µM*,.,2.4%,21.0%[9.22 µM]
CC[C@H]1[C@@H]2C[C@@H]3[C@@H]4N(C)c5ccccc5[C@@]45C[C@@H]([C@H]2[C@@H]5O)N3[C@@H]1O,-7.0%,.,.,.
CC(C)(C)[C@@]1(O)C[C@@H]2OC(=O)C[C@@]23C(=O)O[C@H]2OC(=O)[C@@H](O)[C@]231,-13.7%,.,.,.
C[C@@]12CC[C@H]3[C@@H](CC=C4C[C@H](OS(=O)(=O)O)CC[C@]43C)[C@H]1CCC2=O,12.3%[1.9 µM],.,.,.
NS(=O)(=O)C[C-]1C=C[CH]([Sb-]([Cl])([Cl])([Cl])([Cl])[Cl])C=C1.c1ccncc1 (configuration not stated),-3.2%[10 µM],.,.,.
O=C(O)c1cccc2nc3ccccc3nc12,-58.9%,7.0%,-14.6%,-1.2%
O=C(O)c1ccc[nH]c1=S,1.3%[10 µM],-1.2%,17.8µM*,9.4%[9.22 µM]
O=C(O)c1cccc([As]=[As]c2cccc(C(=O)O)c2)c1 (configuration not stated),-12.9%[10 µM],.,.,.
O=c1cc(-c2ccc(O)c(O)c2)oc2c(C3O[C@H](CO)[C@@H](O)[C@H](O)[C@H]3O)c(O)cc(O)c12 (some centres not stated),.,10µM*,1µM*,7.0%
Cc1ccc(C=C2C(Cl)=C(Cl)C(Cl)=C2Cl)cc1,35.0%[10 µM],3.16µM*,-15.3%,6.9%[9.22 µM]
CC(C)[C@@]1(NC(=O)[C@@H]2C=C3c4cccc5[nH]cc(c45)C[C@@H]3N(C)C2)O[C@]2(O)[C@H]3CCCN3C(=O)[C@H](Cc3ccccc3)N2C1=O,-5.8%[1.9 µM],.,.,.
C[C@]12CC[C@@H]3c4ccc(O)c(O)c4CC[C@H]3[C@@H]1CC[C@@H]2O,.,.,1.41µM*,.
COC1CCCCC1NCCc1ccccc1 (configuration not stated),-19.8%[10 µM],-6.2%,15.8µM*,18.7%[9.22 µM]
O=C1C=C2C=CC3C[C@@]2(O1)C1CCCCN31 (some centres not stated),1.58µM*,.,-16.2%,.
CCOC(=O)CC(NC(=O)C(Cc1ccc(N(CCCl)CCCl)cc1)NC(C)=O)C(=O)OCC (configuration not stated),-45.1%[10 µM],-6.1%,10µM*,8.8%[9.22 µM]
CC(C)OCCCNC(=O)c1c(N)n(Cc2cccs2)c2nc3ccccc3nc12,-27.8%,50.4%,?,28.2µM*
N=C1/C(=C/c2ccc(OC(=O)c3ccco3)cc2)C(=O)N=C2SC=CN12,29.5%,2.4%[11.4 µM],14.1µM*,21.5%
CC(=O)OCC1=C(C(=O)[O-])N2C(=O)[C@@H](NC(=O)CCC[C@@H](N)C(=O)[O-])[C@H]2SC1.[Zn+2],.,.,28.2µM*,.
Cc1ccccc1CN1CCN(c2ccc(Cl)cc2)CC1,1.0%[10 µM],13.1%,22.4µM*,8.2%
SMILES,HTT cytoprotect,L3MBTL1 block,JMJD2E inh,HttQ103 aggreg
C[C@@H]1O[C@H]1P(=O)(O)O,-7.4%[1.9 µM],.,.,.
C=C1C(=O)O[C@@H]2C[C@@H](C)[C@@H]3C=CC(=O)[C@@]3(C)[C@@H](OC(=O)CC(=O)O[C@H]3[C@@H]4C(=C)C(=O)O[C@@H]4C[C@@H](C)[C@@H]4C=CC(=O)[C@]43C)[C@H]12,-97.5%[10 µM],.,-9.0%,0.631µM*
O=C1OC(=O)C2C3CCC(O3)C12 (configuration not stated),19.5%[1.9 µM],3.4%,22.4µM*!,.
CCc1cccc(NC(=O)Cn2c(=O)oc3cc(S(=O)(=O)N4CCOCC4)ccc32)c1,-106.8%,.,-9.8%,2.24µM*
N[C@H](Cn1oc(=O)[nH]c1=O)C(=O)O,-9.4%[1.9 µM],.,.,.
NC(Cc1ccc(N(CCCl)CCCl)cc1)C(=O)O (configuration not stated),.,.,20µM*!,.
Cc1ccc(N)c(C(=O)c2ccc(Br)cc2)c1,-25.0%,.,2.1%,7.08µM*
Cc1cc(C)cc(NC(=O)Cn2c(=O)oc3cc(S(=O)(=O)N4CC(C)CC(C)C4)ccc32)c1 (configuration not stated),-70.0%,.,-4.3%,?
O=C1C=C2C=C[C@H]3C[C@]2(O1)[C@@H]1CCCCN13,.,1.5%,3.6%,.
C=CCN1CC[C@]23c4c5ccc(O)c4O[C@@H]2/C(=N/NC(=O)c2ccccc2)CC[C@@]3(O)[C@H]1C5,6.0%[1.9 µM],.,.,.
FC(F)(F)c1nc2ccc(SSc3ccc4nc(C(F)(F)F)[nH]c4c3)cc2[nH]1,-7.0%[10 µM],.,.,.
C=C1C(=O)O[C@H]2C[C@@H](C)[C@@H]3C=CC(=O)[C@@]3(C)C[C@H]12,43.5%[10 µM],.,9.6%,?
CCCCc1ccc(C(=O)O)nc1,15.9%,8.91µM*,10µM*,14.0%
Cc1ccccc1CN1CCNCC1,10.0%[10 µM],4.7%,2.9%,-3.1%[9.22 µM]
C[C@H]1CC[C@@H]2[C@@H](C)C(=O)O[C@H]3O[C@@]4(C)CC[C@@H]1[C@]32OO4,-14.5%,.,.,.
O=C1C=C2C=C[C@@H]3CC2(O1)[C@H]1CCCCN31,.,7.2%,.,.
CCn1ncc(-c2ccnc3cc(C(=O)O)nn23)c1C,-7.0%,15.8µM*,?,19.5%
O=C1C=C2C=C[C@H]3C[C@@]2(O1)[C@H]1CCCCN31,6.31µM*,.,-2.0%[25.5 µM],.
c1ccc2cc(C3N4CCCN34)ccc2c1 (configuration not stated),3.98µM*,.,?,8.7%
